What all share (test): universal protein binding microarray (PBM); transcription factors of Arabidopsis thaliana; high values mean tight binding
What all share (conditions): protein: recombinant; tags: GST; chain copies: 2; dsDNA, one strand shown

The target in experiment [1] is T1, GST-ANAC092(1-176) (Arabidopsis thaliana, UniProt Q9FKA0 1-176).
T1 sequence: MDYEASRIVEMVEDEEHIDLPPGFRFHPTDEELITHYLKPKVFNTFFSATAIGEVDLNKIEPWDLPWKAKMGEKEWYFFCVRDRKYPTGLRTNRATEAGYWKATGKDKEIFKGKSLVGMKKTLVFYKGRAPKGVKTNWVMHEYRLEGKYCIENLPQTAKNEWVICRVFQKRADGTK
An outline of the steps: (§1)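 Protein amounts were determined by A280 or anti-GST western blot after glutathione–Sepharose 4B purification of GST-tagged proteins induced in cells, with zinc acetate included for zinc-finger proteins. Duplicate runs at 200 to 500 nM final were done on custom all-10-mer Agilent 4 × 180K arrays made double-stranded by primer extension. The normalised enrichment score (E-score) over gapped and ungapped 8-mers is the measure of binding.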

The target of experiment [2] is T2, GST-ANAC019 NAC domain (Arabidopsis thaliana, UniProt Q9C932 14-162).
T2 sequence: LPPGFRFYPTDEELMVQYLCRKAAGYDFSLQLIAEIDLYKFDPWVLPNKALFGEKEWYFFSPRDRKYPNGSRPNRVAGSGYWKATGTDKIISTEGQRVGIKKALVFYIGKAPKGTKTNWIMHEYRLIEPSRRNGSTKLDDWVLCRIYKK
An outline of the steps: as §1

Experiment [3] addresses T3, GST-ANAC055(1-171) (Arabidopsis thaliana, UniProt Q9LDY8 1-171).
T3 sequence: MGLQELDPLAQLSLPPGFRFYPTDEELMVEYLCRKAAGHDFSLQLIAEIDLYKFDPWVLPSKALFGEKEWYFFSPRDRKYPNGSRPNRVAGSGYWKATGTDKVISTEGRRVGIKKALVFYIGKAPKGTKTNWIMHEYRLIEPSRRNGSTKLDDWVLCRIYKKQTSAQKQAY
Put shortly: as §1

In experiment [4] the target is T4, GST-ATAF1 NAC domain (Arabidopsis thaliana, UniProt Q39013 7-158).
T4 sequence: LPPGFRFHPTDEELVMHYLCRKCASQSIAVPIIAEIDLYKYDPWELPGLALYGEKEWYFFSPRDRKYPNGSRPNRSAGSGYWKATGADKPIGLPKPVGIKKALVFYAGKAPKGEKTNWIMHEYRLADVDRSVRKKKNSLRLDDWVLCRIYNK
An outline of the steps:
as §1

In experiment [5] the target is T5, GST-ANAC092(1-285) full length (Arabidopsis thaliana, UniProt Q9FKA0 1-285).
T5 sequence: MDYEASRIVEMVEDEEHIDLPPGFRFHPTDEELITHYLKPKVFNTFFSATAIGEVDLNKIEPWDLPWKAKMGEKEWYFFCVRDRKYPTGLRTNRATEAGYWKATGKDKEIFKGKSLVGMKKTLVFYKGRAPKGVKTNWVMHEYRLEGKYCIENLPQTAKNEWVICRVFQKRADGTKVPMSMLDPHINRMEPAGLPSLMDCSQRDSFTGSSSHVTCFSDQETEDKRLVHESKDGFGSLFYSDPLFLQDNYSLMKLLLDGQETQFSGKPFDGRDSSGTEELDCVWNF
Put shortly: as §1

Experiment [6] concerns the target T6, GST-NAP(1-166) (Arabidopsis thaliana, UniProt O49255 1-166).
T6 sequence: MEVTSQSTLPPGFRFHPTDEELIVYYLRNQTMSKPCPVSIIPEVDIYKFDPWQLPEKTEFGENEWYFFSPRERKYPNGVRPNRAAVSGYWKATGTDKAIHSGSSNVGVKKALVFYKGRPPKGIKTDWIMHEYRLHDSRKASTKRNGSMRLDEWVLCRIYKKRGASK
Put shortly:
as §1

For experiment [7], the target named is T7, GST-NST2(1-184) (Arabidopsis thaliana, UniProt Q9M274 1-184).
T7 sequence: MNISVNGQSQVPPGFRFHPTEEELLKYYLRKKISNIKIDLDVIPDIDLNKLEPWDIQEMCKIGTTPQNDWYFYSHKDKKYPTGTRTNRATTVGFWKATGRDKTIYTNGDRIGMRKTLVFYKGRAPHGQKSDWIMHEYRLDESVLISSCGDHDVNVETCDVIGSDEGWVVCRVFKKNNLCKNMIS
An outline of the steps:
as §1

The target in experiment [8] is T8, GST-NTL8 NAC domain (Arabidopsis thaliana, UniProt Q9XIN7 14-156).
T8 sequence: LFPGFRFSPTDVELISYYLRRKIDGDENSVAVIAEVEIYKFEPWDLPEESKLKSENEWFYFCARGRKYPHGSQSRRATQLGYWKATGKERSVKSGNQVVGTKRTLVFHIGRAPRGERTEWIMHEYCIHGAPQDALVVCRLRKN
An outline of the steps:
as §1

Experiment [9] deals with T9, GST-SND1(1-203) (Arabidopsis thaliana, UniProt Q9LPI7 1-203).
T9 sequence: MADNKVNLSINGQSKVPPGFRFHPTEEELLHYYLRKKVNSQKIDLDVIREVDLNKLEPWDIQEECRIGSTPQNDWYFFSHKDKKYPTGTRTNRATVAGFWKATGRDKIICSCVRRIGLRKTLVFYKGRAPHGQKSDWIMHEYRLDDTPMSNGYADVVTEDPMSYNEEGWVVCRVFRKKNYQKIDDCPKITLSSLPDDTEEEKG
Put shortly: as §1

The target of experiment [10] is T10, GST-VND3 NAC domain (Arabidopsis thaliana, UniProt Q9FH59 12-162).
T10 sequence: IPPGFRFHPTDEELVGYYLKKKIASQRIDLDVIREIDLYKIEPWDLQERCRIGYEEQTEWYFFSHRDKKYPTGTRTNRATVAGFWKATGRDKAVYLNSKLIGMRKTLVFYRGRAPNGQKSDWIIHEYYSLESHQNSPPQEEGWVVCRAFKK
Put shortly:
as §1

In experiment [11] the target is T11, GST-VND7 NAC domain (Arabidopsis thaliana, UniProt Q9C8W9 9-158).
T11 sequence: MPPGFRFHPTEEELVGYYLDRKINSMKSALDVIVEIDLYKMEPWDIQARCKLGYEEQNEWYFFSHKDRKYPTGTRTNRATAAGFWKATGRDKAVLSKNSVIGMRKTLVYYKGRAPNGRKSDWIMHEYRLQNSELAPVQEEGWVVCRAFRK
Put shortly:
as §1

Take CTACGCAA: the binding signal in experiment [1] stood at 0.427 E-score; in [2], 0.316 E-score; in experiment [3], 0.207 E-score; in [4], 0.267 E-score; in experiment [5], 0.447 E-score; in [6], 0.196 E-score. Further, the binding signal worked out at 0.364 E-score in [7]; 0.126 E-score in experiment [8]; 0.488 E-score in experiment [9]; 0.365 E-score in [10]; 0.349 E-score in [11].
For the sequence AAGCGTGT, the binding signal in experiment [1] was found to be 0.421 E-score; in experiment [2] it was 0.242 E-score; in experiment [3] it was 0.167 E-score; in [4], 0.207 E-score; in [5] it was 0.44 E-score; in experiment [6] it was 0.133 E-score. For the same sequence, the binding signal in experiment [7] is 0.192 E-score; in [9], 0.186 E-score; in experiment [10] it was 0.126 E-score; in experiment [11], 0.213 E-score.
AACGTACG: the binding signal in experiment [1] turned out to be 0.297 E-score; in [2] it was 0.122 E-score; in experiment [3], 0.207 E-score; in experiment [4] it was 0.326 E-score; in [5], 0.403 E-score; in experiment [6] it was 0.212 E-score. In addition, the binding signal in experiment [7] was 0.184 E-score; in experiment [9], 0.326 E-score; in experiment [10], 0.308 E-score; in [11], 0.209 E-score.
As to CGTACGCA, the binding signal stood at 0.392 E-score in experiment [1]; 0.359 E-score in [2]; 0.328 E-score in [3]; 0.291 E-score in experiment [4]; 0.433 E-score in experiment [5]; 0.365 E-score in experiment [6]. The binding signal in [7] amounted to 0.24 E-score; in experiment [8] it was 0.0905 E-score; in [9] it was 0.32 E-score; in [10], 0.378 E-score; in [11], 0.341 E-score.
Regarding AGCACGCA, the binding signal is 0.435 E-score in experiment [1]; 0.333 E-score in experiment [2]; 0.281 E-score in [3]; 0.31 E-score in experiment [4]; 0.453 E-score in experiment [5]; 0.282 E-score in experiment [6]. The binding signal turned out to be 0.222 E-score in experiment [7]; 0.0609 E-score in [8]; 0.343 E-score in experiment [9]; 0.301 E-score in [10]; 0.216 E-score in [11].
Consider ACGGCACT, for which the binding signal is 0.331 E-score in experiment [1]; 0.467 E-score in experiment [2]; 0.449 E-score in [3]; 0.454 E-score in experiment [4]; 0.393 E-score in experiment [5]; 0.425 E-score in experiment [6]. In addition, the binding signal worked out at 0.187 E-score in experiment [7]; 0.0691 E-score in [8]; 0.174 E-score in experiment [9]; 0.402 E-score in experiment [10]; 0.453 E-score in [11].
TGCGTACA: the binding signal in [1] worked out at 0.372 E-score; in experiment [2] it was 0.307 E-score; in experiment [3], 0.288 E-score; in experiment [4], 0.272 E-score; in experiment [5] it was 0.437 E-score; in [6], 0.289 E-score. Further, the binding signal in experiment [7] came out at 0.279 E-score; in experiment [8], 0.0577 E-score; in experiment [9] it was 0.393 E-score; in experiment [10], 0.305 E-score; in experiment [11], 0.281 E-score.

These data come from PMC4081100, “A DNA-binding-site landscape and regulatory network analysis for NAC transcription factors in Arabidopsis thaliana”.
